Hits are enriched below; roughly 6.6% of the tested compounds scored in any of these assays.
KB-3-1 cytotox – kills parental KB-3-1 adenocarcinoma cells | KB-3-1 viability, CellTiter-Glo ATP luminescence, 72 h | Potency, µM (top dose mostly 46.1 µM), most hits filed as cytotoxic | hit rate 1.4% among 400,000 | AID 1347075; note: nearly all actives have a fitted effect of over 60% in size
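KB-3-1 parental drug-naive adenocarcinoma cells in DMEM/10% FBS, incubated 72 h at 37 C with pin-transferred compounds across a concentration series. Viability by CellTiter-Glo luminescence; concentration-response curves fitted after normalization.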
KB-V1 MDR tox – kills drug-selected multidrug resistant KB-V1 cells. hit rate 3.4% among 400,000. AID 1347076. Potency, µM (highest dose often 46.1 µM), hits mostly cytotoxic. KB-V1 MDR cells viability, CellTiter-Glo, 72 h; note: nearly all actives have a fitted effect of over 60% in size
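In this primary screen, KB-V1 cells overexpressing P-gp are incubated with library compounds (lowest to highest concentration) for 72 h at 37 degrees C before a luminescent ATP viability read.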
SW480 rerep – induces DNA re-replication in SW480 colon adenocarcinoma cells | SW480 DNA re-replication, Hoechst DNA content imaging, 48 h | Potency, µM (highest dose often 46.1 µM), usual class: activators | hit rate 1.8% among 340,000; note: nearly all actives have a fitted effect of over 55% in size
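250 cells/well; 23 nL cpd via pin tool; 48 hr, 37 C, 5% CO2; Hoechst 40 min; imager read of total nuclear intensity, ex 405/em 500-530 nm.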
PTAP TSG101 blk – blocks PTAP/TSG101 interaction to inhibit HIV-1 budding. Q99816. Fluorescence polarization, FITC-PTAP peptide / Tsg101 binding. Potency, µM (series often up to 115 µM), usual class: inhibitors. 340,000 tested, under 10 active. AID 493005; active = well fitted inhibition curve with a large enough effect in the main read-out, with a control signal flat, not every such curve was filed as active; inconclusive = small, poorly fitted or top-dose-only effect, or effect the other way, or a change in a side signal; inactive = no such curve, though single readings can be large or run the other way
Target sequence (Q99816 whole entry, looked up): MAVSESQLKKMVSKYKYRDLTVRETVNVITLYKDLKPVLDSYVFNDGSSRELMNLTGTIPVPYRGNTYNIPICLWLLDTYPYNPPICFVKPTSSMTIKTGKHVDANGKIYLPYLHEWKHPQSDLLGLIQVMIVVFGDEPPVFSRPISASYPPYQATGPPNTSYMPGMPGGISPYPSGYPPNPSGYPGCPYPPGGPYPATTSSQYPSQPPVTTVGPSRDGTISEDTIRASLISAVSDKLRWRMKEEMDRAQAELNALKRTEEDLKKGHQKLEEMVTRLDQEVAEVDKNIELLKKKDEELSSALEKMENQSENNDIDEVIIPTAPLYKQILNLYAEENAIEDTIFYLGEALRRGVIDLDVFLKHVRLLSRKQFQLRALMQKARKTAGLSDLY
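Tsg101 binding domain (10 uM final) was mixed with compound and a FITC-labeled PTAP peptide (50 nM final) in HEPES pH 7.5 buffer with NaCl, Tween 20, EDTA and TCEP; fluorescence polarization was read after 20 min at r.t.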
RGS4 inhibitor – blocks human RGS4-accelerated GTP hydrolysis; P49798; Transcreener GDP fluorescence polarization, RGS4-accelerated GTP hydrolysis; Potency, µM (top dose mostly 114 µM), hits mostly inhibitors; hit rate 0.039% among 390,000; note: nearly all actives have a fitted effect of over 75% in size
Target sequence (P49798 whole entry, looked up): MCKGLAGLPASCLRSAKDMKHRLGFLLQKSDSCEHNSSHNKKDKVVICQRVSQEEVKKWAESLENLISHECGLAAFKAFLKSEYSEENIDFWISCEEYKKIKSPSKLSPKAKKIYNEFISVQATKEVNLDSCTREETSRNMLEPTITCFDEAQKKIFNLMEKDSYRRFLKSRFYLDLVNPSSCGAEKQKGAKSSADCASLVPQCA
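MLSMR compounds (23 nl, pin-transferred) preincubated 10 min at room temperature with a 500nM (2x) first reagent, then RGS4 at 900nM (2x) plus Transcreener GDP mix added; fluorescence polarization (620/688 nm) read before and after 90 min at 30 °C.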
MCF10A rerep – inducers of DNA re-replication in MCF 10A breast cells; Potency, µM (doses to about 46.1 µM), most hits filed as activators; AID 624296; hit rate 2.9% among 350,000; MCF 10A DNA re-replication, Hoechst nuclear intensity, 48 h; note: nearly all actives have a fitted effect of over 50% in size
A number is an active result; – = inactive; ? = inconclusive; · = no result shown; ! = repeats disagree; [ ] = remark or other dose. Unless noted, calls come from the whole dose curve; as a rule, active = well fitted curve in the direction sought with a large enough effect; inconclusive = small, poorly fitted or top-dose-only effect, or another doubt; inactive = no such curve, though single readings can be large; an effect the other way counts as inactive or inconclusive.

SMILES	KB-3-1 cytotox	KB-V1 MDR tox	SW480 rerep	PTAP TSG101 blk	RGS4 inhibitor	MCF10A rerep
Cc1ccc(C)c(CN2C(=O)c3ccccc3S(=O)(=O)c3ccc(C(=O)N4CCN(c5ccccn5)CC4)cc32)c1	·	·	·	·	–	·
CCOC(=O)/C=C1\SCC(=O)N1CC(=O)NC(c1ccccc1)c1ccccc1	–	6.5µM	–	–	–	–
COc1ccc(C(CNC(=O)c2cccc(S(=O)(=O)Nc3ccc(C)cc3)c2)N2CCOCC2)cc1 (centres undefined)	?	?	–	–	–	–
Cc1cc(C)c2c(N)c(C(=O)c3ccc(Br)cc3)oc2n1	–	–	2.6µM	–	–	23µM
Cc1cc(C)nc(-n2nc(C)c(Sc3ccc(F)cc3)c2N)n1	–	?	18µM	–	–	3.3µM
O=C(NCCCN1CCCC1=O)C1CCC(CNS(=O)(=O)c2ccc(Cl)cc2)CC1 (centres undefined)	–	–	–	–	–	–
O=C(NCCN1C(=O)S/C(=C\c2cccnc2)C1=O)c1cc(S(=O)(=O)N2CCOCC2)ccc1F	–	–	2.1µM	–	–	–
Cc1nc(SCC(=O)N2CCCc3ccccc32)c2oc3ccccc3c2n1	–	21µM	16µM	–	–	?
C/C(=N\S(=O)(=O)c1ccc(C)cc1)N1CCN(S(=O)(=O)c2ccccc2)C1C(C)C (centres undefined)	–	5.8µM	–	·	–	–
CN(c1cccc(NC(=O)CN(c2ccc(F)cc2)S(C)(=O)=O)c1)S(C)(=O)=O	–	–	–	–	–	–
Cc1nc(-c2ccc(C)c(N3CCN(C(=O)Nc4cccc(Cl)c4C)CC3)c2)no1	–	–	·	·	–	·
O=C(COc1ccc(Cl)cc1)NCC(c1ccco1)S(=O)(=O)c1ccc(Cl)cc1 (centres undefined)	–	–	·	·	–	·
COc1ccc(/C=C/C(=O)NC(=S)NNC(=O)c2c(-c3ccccc3)noc2C)cc1	?	7.3µM	–	–	–	–
O=C(Nc1ccncc1)c1cc(-c2ccccc2)nc2ccccc12	–	?	·	·	·	·
Cc1ccc(O)c(N=CC2=C(O)c3ccccc3C2=O)c1	–	–	?	–	?	?
CC(C(=O)NCC(=O)Nc1ccc(F)c(F)c1F)N1CCN(c2ccc(O)cc2)CC1 (centres undefined)	?	–	–	–	?	–
COc1cc2nc(/C=C/c3ccc(N(C)C)cc3)sc2cc1SC	–	–	21µM	?	–	3.3µM
Cc1ccc(OCCCN2CCC(C(O)(c3ccccc3)c3ccccc3)CC2)cc1	?	20.6µM	·	·	·	·
CCOc1ccc(C2=CS/C(=C(\C#N)c3nnc4n3CCCCC4)N2CC)cc1	–	21µM	–	–	–	–
CN=C1S/C(=C\c2ccc(N3CCOCC3)c(F)c2)C(=O)N1C	?	16.4µM	?	–	–	–
c1ccn2cc(-c3ccc4c(c3)OCCO4)nc2c1	?	?	–	–	–	–
COCc1cc(CN2CCCC(C(=O)Nc3ccc(-c4ccco4)cc3)C2)ccc1OC (centres undefined)	?	–	23µM	–	?	–
CCC(=O)N1CCc2cc(S(=O)(=O)NCCC(=O)Nc3ccc(OC)c(Cl)c3)ccc21	·	·	·	·	–	·
O=C(NC1CCCC1)c1ccc2c(c1)N(Cc1ccc(C(F)(F)F)cc1)C(=O)c1ccccc1S2	–	?	·	·	–	·
CCN(C(=S)NC(=O)c1ccccc1Br)C1CCCCC1	–	–	0.517µM	–	–	–
SMILES	KB-3-1 cytotox	KB-V1 MDR tox	SW480 rerep	PTAP TSG101 blk	RGS4 inhibitor	MCF10A rerep
CCOCCc1nn2c(=O)cc(COC(=O)c3ccc(NC(=O)C(C)(C)C)cc3)nc2s1	–	–	·	·	–	·
CCOC(=O)c1sc(CS(=O)(=O)c2ccc(Cl)cc2)nc1C	–	–	?	–	–	?
CCn1c(-c2ccc(N(C)C)cc2)nc2ccccc21	13µM	16.4µM	–	–	–	–
Cc1ccc(C(=O)O)cc1-c1ccc(/C=C2/NC(=O)N(c3ccccc3)C2=O)o1	–	–	?	–	?	13µM
Cc1cc(C)c(NC(=S)NC(NC(=O)c2ccccc2)C(Cl)(Cl)Cl)c(C)c1 (centres undefined)	?	?	?	–	–	–
COc1ccc(OC)c2sc(N(CCCN(C)C)C(=O)CCS(=O)(=O)c3ccccc3)nc12	16µM	?	?	–	–	5.8µM
Cc1ccc(S(=O)(=O)N2CCCC2CNC(=O)C(=O)NCc2cccs2)cc1 (centres undefined)	?	13µM	?	–	–	–
O=C(Nc1ccccc1)Nc1ccc(Br)cc1F	–	–	–	–	–	–
CCCc1nc(SCC(=O)Nc2nc3c(s2)CCCC3)c2ccccc2n1	–	–	–	–	–	16.4µM
O=C(COC(=O)c1ccc([N+](=O)[O-])o1)NCc1ccccc1	–	–	–	–	–	–
c1ccc2c(c1)OCc1cn[nH]c1-2	–	–	?	–	–	–
O=C(Nc1ccc2ccccc2c1)Nc1nnc(-c2cccnc2)s1	?	–	·	·	·	·
O=C(c1cc(-n2cnnc2)ccc1Cl)N1CCN(c2nc(-c3ccccc3)cs2)CC1	20.6µM	–	–	–	–	–
O=C(Nc1cnn(Cc2ccc(Cl)cc2Cl)c1)c1noc2c1CCCC2	–	10.3µM	–	–	–	–
COc1ccc(NS(=O)(=O)c2cc(NC(=O)[C@@H](NC(=O)c3ccccc3)C(C)C)ccc2C)cc1	8.2µM	?	?	–	–	18µM
COCc1c(C(=O)OCC(=O)N2c3ccccc3NC(=O)C2(C)C)oc2ccccc12	–	16.4µM	–	–	–	?
CN(c1ccccc1)c1ccc(/C=C/[N+](=O)[O-])cc1	?	–	21µM	–	?	7.3µM
Cc1oc(-c2ccc(Cl)cc2)nc1CSCC(=O)NCCCN1CCOCC1	–	16µM	–	–	–	?
CC(C)Oc1ccc(CNC(=O)CN2C(=O)c3cccnc3Oc3ccc(Cl)cc32)cc1	?	–	·	·	–	·
COC(=O)CSc1nc2ccc(NC(=O)c3ccccc3C(=O)N3CCOCC3)cc2s1	–	?	–	–	–	–
CCOc1ccc(C(=O)CC(C(=O)O)N2CCCCC2)cc1 (centres undefined)	?	–	?	–	?	?
CC[C@@]1(c2ccccc2)C(=O)N(C(=O)OC)N1C(=O)OC	–	–	–	–	–	?
COc1cc(NC(=O)c2c(-c3ccc(C)cc3)nnc3ccccc23)cc(OC)c1OC	–	–	·	·	–	·
Cc1cccc(Cn2c(=O)n(-c3ccc(CC(=O)NCc4ccco4)cc3)c(=O)c3sccc32)c1	23µM	?	?	–	–	?

High-throughput results as filed in PubChem BioAssay.
